From the supplement of paper PMC11732987, “Enantioselective OTUD7B fragment discovery through chemoproteomics screening and high-throughput optimisation” (Communications Chemistry, 2025)

Tests used:
Assay in all cases: log2 ratio of Biotin-Ahx-Ub-VS probe labelling (fragment/DMSO); higher = less target engagement (more negative = stronger competition), active = hit call of the paper (q ≤ 0.05, log2 ratio ≤ -1)
Settings in all cases: compound concentration: 200 uM; treatment time: 3 h
[1] = target: T1, USP42 (UniProt Q9H9J4)
T1 sequence (whole entry): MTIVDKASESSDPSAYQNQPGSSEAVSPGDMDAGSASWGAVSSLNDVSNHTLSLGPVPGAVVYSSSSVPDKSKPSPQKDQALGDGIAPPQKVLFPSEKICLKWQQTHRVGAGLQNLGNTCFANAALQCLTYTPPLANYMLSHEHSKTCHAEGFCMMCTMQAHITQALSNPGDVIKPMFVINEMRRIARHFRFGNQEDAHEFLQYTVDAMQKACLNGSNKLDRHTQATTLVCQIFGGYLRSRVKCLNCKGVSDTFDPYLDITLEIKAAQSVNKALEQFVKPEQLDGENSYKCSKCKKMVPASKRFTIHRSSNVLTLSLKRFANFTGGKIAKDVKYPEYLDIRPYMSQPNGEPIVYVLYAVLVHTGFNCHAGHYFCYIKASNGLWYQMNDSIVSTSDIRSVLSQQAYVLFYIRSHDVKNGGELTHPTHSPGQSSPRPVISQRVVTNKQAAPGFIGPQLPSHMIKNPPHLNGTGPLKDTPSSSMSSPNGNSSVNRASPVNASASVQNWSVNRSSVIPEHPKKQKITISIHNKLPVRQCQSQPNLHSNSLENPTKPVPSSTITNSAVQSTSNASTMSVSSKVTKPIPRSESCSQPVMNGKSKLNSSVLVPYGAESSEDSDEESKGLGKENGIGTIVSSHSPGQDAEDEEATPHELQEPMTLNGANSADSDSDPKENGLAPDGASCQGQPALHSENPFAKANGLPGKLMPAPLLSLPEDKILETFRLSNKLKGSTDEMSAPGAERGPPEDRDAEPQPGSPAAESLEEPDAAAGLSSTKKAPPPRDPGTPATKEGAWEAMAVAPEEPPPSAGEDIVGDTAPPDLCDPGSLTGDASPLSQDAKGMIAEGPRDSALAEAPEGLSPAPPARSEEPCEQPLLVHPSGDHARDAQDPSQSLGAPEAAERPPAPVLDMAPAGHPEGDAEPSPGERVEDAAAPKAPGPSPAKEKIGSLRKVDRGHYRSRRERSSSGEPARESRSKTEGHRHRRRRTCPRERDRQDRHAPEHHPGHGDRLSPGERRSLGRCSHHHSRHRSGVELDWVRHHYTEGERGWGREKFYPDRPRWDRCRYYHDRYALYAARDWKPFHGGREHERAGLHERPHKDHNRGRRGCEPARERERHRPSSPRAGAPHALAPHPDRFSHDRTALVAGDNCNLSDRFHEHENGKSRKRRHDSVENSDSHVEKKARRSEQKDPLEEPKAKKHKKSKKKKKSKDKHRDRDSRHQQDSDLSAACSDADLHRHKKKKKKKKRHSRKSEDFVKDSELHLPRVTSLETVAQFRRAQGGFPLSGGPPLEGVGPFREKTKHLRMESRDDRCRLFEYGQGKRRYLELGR
Method in brief: (§1)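 Average log2 ratios of fragment over vehicle were obtained by unpaired t-test from global-median-normalised Spectronaut label-free quantities. Proteins with ≥2 unique peptides were included. HEK293T lysate (495 µg per sample) was treated in triplicate with fragment at 200 µM or vehicle for 3 h, then with Biotin-Ahx-Ub-VS at 0.5 µM final for 1 h, and labelled DUBs were NeutrAvidin-enriched and run by diaPASEF LC-MS/MS.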

[2] = target: USP46 (UniProt P62068)
Method in brief: as §1

[3] = target: T2, USP47 (UniProt Q96K76)
T2 sequence (whole entry): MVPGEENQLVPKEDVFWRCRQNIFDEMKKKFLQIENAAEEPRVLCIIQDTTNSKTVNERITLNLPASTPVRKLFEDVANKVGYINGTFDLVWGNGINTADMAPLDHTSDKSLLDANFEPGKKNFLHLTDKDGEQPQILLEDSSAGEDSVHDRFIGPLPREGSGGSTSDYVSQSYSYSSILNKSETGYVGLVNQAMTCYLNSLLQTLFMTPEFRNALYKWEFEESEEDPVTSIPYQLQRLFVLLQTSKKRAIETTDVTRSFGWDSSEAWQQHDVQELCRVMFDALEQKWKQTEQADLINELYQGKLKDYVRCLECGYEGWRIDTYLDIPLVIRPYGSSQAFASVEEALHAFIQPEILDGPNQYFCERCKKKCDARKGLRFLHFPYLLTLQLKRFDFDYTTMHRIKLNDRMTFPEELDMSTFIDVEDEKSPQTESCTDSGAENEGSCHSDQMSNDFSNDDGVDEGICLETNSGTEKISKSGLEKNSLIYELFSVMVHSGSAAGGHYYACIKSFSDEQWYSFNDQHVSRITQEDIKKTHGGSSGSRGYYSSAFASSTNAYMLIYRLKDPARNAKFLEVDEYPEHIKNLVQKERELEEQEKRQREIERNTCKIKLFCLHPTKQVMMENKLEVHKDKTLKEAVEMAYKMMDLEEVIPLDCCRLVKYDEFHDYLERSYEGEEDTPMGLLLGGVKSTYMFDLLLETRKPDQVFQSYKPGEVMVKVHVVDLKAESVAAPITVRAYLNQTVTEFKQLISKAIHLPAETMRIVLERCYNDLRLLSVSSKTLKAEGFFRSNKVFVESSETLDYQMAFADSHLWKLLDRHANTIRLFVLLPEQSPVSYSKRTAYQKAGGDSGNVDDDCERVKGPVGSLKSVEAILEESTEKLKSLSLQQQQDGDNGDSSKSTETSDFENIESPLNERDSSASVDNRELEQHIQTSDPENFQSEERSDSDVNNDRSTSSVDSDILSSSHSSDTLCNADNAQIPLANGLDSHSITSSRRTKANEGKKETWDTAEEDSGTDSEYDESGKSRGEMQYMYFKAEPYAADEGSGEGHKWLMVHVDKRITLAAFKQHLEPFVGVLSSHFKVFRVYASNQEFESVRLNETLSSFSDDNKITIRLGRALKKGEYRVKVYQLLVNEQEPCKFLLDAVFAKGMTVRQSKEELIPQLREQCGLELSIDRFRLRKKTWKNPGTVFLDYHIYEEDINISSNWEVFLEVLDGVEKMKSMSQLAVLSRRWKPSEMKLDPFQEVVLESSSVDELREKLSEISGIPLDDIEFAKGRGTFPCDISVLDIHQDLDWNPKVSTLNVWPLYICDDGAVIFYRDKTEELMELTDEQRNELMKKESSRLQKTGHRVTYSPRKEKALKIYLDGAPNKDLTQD
Method in brief: as §1

[4] = target: T3, USP48 (UniProt Q86UV5)
T3 sequence (whole entry): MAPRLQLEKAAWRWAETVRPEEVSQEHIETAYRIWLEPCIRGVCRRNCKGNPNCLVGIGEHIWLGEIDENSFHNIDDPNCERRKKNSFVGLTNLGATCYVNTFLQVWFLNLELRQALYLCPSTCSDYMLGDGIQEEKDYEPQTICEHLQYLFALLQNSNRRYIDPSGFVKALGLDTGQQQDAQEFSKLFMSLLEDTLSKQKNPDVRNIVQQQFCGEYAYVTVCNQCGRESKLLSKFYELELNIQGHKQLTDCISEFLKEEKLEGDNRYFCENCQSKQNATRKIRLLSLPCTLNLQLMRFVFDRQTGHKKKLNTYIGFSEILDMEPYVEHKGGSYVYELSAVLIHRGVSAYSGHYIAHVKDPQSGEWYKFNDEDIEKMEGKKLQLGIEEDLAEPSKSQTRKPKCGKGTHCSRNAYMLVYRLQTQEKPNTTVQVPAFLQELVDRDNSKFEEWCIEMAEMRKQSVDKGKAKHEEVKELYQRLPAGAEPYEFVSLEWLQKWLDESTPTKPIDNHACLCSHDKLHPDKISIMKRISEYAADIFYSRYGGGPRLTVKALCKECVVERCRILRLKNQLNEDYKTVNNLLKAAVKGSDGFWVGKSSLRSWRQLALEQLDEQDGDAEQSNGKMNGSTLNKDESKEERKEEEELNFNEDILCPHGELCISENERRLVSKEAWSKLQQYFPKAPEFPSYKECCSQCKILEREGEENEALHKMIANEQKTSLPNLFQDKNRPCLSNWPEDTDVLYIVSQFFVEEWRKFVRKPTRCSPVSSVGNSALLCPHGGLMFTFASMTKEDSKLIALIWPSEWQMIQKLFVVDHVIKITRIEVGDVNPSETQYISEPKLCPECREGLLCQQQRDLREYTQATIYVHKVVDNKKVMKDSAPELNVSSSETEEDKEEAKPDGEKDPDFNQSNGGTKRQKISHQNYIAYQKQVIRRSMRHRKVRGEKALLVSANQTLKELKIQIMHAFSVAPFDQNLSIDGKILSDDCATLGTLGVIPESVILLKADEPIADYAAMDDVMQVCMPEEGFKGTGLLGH
Method in brief: as §1

[5] = target: T4, USP5 (UniProt P45974)
T4 sequence (whole entry): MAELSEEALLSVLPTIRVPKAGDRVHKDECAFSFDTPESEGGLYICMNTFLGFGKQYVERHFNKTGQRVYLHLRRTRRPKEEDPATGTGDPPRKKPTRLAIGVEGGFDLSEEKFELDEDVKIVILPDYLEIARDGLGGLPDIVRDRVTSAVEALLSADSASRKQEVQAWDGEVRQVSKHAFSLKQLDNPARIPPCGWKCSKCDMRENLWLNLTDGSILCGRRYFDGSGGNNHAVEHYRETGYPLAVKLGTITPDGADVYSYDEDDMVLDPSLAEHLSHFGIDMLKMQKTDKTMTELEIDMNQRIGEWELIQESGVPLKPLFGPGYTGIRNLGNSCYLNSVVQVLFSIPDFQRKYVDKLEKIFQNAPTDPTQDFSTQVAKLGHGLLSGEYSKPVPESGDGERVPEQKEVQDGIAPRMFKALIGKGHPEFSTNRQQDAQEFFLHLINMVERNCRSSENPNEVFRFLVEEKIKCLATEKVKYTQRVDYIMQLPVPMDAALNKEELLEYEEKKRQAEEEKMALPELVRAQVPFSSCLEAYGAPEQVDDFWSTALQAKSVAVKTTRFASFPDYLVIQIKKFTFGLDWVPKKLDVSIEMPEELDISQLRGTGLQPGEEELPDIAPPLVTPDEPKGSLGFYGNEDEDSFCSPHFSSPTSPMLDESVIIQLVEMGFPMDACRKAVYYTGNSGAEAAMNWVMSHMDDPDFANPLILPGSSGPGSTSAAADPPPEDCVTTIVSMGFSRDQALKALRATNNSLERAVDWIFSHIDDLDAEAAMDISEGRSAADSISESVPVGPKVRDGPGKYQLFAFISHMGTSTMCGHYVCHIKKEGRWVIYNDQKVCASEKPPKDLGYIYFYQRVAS
Method in brief: as §1

[6] = target: USP54 (UniProt Q70EL1)
Method in brief: as §1

[7] = target: USP7 (UniProt Q93009)
Method in brief: as §1

[8] = target: T5, USP8 (UniProt P40818)
T5 sequence (whole entry): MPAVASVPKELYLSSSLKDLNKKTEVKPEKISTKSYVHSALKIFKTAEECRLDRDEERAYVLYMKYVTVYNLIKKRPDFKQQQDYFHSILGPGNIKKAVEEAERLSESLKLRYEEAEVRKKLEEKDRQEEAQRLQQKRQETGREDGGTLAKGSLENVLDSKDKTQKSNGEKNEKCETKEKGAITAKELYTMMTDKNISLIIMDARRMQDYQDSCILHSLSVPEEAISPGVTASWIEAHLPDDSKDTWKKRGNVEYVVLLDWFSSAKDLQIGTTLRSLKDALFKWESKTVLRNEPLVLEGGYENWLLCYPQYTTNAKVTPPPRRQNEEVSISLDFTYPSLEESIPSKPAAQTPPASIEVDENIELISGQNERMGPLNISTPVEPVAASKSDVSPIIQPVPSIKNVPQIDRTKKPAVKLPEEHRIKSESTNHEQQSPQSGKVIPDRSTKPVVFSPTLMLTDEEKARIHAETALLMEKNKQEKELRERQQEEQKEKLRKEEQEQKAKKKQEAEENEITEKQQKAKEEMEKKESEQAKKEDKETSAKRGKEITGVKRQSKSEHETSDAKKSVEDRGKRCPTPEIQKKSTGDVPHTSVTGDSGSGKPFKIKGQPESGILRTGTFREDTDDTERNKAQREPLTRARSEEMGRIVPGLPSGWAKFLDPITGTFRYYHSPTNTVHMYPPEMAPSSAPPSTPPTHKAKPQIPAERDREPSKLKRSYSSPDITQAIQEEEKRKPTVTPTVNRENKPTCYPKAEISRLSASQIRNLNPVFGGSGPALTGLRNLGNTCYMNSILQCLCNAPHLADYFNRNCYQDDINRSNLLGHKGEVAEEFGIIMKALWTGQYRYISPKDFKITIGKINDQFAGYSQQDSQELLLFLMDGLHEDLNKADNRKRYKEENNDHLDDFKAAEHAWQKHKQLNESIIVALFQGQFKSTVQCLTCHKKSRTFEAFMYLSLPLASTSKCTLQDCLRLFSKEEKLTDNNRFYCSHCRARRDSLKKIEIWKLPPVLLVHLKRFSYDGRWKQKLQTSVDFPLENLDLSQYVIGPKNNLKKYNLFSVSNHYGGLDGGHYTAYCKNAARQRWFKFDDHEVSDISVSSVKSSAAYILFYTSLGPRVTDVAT
Method in brief: as §1

[9] = target: USP9X (UniProt Q93008)
Method in brief: as §1

[10] = target: UniProt O00487
Method in brief: as §1

Measured: log2 ratio of Biotin-Ahx-Ub-VS probe labelling

USP7, sequence (Q93009 whole entry, looked up): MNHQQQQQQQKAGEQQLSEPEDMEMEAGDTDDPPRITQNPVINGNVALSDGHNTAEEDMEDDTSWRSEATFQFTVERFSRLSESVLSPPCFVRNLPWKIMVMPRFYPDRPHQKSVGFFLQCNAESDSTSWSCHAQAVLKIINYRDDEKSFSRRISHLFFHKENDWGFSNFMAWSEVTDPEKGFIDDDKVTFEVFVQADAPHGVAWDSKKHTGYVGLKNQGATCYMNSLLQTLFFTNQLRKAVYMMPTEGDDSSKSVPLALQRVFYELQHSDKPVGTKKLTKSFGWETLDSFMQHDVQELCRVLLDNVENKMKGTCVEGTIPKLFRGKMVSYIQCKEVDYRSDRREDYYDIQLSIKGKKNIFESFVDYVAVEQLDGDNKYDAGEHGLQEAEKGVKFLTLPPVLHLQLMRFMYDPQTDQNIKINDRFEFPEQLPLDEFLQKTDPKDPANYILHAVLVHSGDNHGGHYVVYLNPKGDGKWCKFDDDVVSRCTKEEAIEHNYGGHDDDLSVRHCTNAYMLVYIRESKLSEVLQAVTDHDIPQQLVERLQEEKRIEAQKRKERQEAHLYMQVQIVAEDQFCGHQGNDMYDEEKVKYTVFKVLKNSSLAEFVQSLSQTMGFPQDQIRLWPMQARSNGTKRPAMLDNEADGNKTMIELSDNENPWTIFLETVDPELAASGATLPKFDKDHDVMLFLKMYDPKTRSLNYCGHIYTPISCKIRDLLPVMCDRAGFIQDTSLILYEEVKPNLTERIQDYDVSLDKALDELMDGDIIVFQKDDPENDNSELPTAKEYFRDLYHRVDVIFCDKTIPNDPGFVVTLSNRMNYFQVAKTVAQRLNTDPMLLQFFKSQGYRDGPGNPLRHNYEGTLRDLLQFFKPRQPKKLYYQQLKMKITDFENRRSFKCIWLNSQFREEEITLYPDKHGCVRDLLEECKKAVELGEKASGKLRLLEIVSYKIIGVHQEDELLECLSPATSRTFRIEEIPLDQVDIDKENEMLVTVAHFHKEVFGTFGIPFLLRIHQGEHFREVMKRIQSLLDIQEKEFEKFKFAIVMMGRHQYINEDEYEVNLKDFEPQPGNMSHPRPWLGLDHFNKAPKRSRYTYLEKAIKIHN
UniProt O00487, sequence (O00487 whole entry): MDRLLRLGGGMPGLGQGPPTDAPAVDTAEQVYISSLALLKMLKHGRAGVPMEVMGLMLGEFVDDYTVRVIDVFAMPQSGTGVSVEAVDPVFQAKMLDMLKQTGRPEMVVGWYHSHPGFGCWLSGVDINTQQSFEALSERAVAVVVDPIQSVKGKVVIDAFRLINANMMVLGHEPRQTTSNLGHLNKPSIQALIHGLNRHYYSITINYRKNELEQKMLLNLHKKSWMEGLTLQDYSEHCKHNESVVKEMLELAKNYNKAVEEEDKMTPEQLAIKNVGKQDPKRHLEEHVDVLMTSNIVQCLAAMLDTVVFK
USP54, sequence (Q70EL1 whole entry): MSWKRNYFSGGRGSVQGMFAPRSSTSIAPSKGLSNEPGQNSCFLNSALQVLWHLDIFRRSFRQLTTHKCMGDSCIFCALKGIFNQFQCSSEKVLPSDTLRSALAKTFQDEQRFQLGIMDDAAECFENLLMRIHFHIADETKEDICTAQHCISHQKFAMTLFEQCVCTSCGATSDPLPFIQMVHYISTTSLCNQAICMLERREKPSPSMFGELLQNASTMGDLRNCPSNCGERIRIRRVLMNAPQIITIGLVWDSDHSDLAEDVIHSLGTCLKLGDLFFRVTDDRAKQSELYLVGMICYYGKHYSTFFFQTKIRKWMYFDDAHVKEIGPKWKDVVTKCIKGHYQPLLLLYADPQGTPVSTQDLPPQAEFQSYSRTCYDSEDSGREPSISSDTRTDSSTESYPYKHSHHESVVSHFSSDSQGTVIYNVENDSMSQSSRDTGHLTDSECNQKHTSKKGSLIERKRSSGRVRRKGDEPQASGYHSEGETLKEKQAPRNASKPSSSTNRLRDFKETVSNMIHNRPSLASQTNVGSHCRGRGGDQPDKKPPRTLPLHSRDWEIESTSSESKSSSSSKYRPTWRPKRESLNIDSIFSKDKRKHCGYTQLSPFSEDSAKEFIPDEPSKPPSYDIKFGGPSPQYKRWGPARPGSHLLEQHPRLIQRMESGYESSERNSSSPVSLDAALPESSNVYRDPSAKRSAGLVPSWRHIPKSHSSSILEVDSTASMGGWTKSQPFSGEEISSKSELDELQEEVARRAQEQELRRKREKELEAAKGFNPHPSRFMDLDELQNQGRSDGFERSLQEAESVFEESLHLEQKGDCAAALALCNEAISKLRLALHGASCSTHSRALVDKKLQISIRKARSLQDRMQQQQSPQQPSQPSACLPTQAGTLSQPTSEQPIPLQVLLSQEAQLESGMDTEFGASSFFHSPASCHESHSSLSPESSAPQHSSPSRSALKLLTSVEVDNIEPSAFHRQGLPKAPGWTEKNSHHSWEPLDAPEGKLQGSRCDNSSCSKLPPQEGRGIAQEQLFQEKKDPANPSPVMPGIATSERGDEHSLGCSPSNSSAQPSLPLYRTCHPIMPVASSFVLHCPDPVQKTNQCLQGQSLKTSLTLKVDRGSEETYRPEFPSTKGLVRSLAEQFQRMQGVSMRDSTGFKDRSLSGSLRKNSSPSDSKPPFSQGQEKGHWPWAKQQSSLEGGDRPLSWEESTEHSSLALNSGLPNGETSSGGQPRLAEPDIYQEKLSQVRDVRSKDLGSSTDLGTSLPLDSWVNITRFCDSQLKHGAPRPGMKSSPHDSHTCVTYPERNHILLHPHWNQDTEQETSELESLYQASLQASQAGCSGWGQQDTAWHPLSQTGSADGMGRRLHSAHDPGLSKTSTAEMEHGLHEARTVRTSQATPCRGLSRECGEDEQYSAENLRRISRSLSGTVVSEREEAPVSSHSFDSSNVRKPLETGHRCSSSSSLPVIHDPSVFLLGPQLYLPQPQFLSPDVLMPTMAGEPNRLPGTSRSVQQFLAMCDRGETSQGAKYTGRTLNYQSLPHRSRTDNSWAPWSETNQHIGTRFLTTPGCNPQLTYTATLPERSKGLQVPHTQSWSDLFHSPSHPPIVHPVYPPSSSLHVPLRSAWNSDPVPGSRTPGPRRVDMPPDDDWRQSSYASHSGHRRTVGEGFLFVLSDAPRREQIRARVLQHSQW
USP46, sequence (P62068 whole entry): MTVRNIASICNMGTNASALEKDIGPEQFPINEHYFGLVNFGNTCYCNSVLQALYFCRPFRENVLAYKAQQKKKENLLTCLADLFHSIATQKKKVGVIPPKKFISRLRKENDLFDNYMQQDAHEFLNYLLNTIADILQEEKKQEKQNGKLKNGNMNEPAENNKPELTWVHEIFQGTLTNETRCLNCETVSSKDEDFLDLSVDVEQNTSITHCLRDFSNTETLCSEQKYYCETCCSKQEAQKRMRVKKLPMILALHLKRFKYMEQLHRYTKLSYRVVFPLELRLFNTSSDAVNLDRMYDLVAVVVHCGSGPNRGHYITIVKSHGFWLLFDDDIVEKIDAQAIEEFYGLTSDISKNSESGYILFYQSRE

O=C(CCl)NC1CCCCNC1=O (stereo not given)
inactive: [1] 0.0716 | [2] -0.113 | [3] -0.161 | [4] -0.154 | [5] -0.327 | [6] 0.114 | [7] -0.264 | [8] -0.134 | [9] -0.297 | [10] -0.13
